# Measurements published in PubChem BioAssay.
# Values joined by “and” are separate entries in the source; they are usually repeats but may differ in a detail not shown here. Equal entries are not always repeated. Records with an inconclusive call do not appear. Active and inactive are the calls of the source.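 Rule for the calls, unless noted: active = normalized viability below 100% at a tested concentration; inactive = the rest.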
# Key:
# [1] = growth inhibition of DIPG glioma cells, dose response, cell-based, SU-DIPG-XVII, MIPE5.0, CellTiter-Glo, qHTS (AID 1347060; cut-off not given, nearly all actives have AC50 up to about 26 µM;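 note: cells exposed to compound for 48 hours before viability readout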); details: SU-DIPG-XVII viability, CellTiter-Glo ATP luminescence
# [2] = growth inhibition of DIPG glioma cells, dose response, cell-based, SU-DIPG-IV, MIPE4.0, CellTiter-Glo, qHTS (AID 1347063; cut-off not given, nearly all actives have AC50 up to about 30 µM;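 note: compound exposure lasted 48 hours before the viability readout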); details: SU-DIPG-IV viability, CellTiter-Glo ATP luminescence
# [3] = growth inhibition of DIPG glioma cells, dose response, cell-based, SU-DIPG-XIII, MIPE5.0, CellTiter-Glo, qHTS (AID 1347064; cut-off not given, nearly all actives have AC50 up to about 23 µM;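 note: cells exposed to compound for 48 hours before the viability read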); details: SU-DIPG-XIII viability, CellTiter-Glo ATP luminescence
# [4] = viability loss in pontine glioma line – cell-based, SU-DIPG-XXV, MIPE5.0, CellTiter-Glo, qHTS, dose response (AID 1347065; cut-off not given, nearly all actives have AC50 up to about 26 µM;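 note: cells exposed to compound for 48 hours before ATP readout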); details: CellTiter-Glo ATP luminescence
# [5] = SU-DIPG-VI glioma cell viability, MIPE4.0 library, CellTiter-Glo luminescence, qHTS (AID 1347066; cut-off not given, nearly all actives have AC50 up to about 30 µM;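 note: cells exposed to compound for 48 hours before readout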); details: CellTiter-Glo ATP luminescence
# [6] = JHH-DIPG-1 glioma cell viability, MIPE5.0 library, CellTiter-Glo luminescence, qHTS (AID 1347067; cut-off not given, nearly all actives have AC50 up to about 26 µM;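 note: cells exposed to compound for 48 hours before readout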); details: JHH-DIPG-1 glioma viability, CellTiter-Glo ATP luminescence
# [7] = SU-DIPG-XXV glioma cell viability, MIPE5.0 library, qHTS (AID 1347068; cut-off not given, nearly all actives have IC50 up to about 30 µM;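 note: cells exposed to compound for 48 hours before viability readout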)
# [8] = sensitizers of A549 cells to miR-34 induction, primary screen, imaging, A549 dox-inducible miR-34, nuclei and caspase counts (AID 1347080;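 active = compounds whose cell count with miR-34 switched on is under 0.7 times the count with it off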); details: A549 miR-34 inducible, Hoechst nuclei count, 48 h
# [9] = modifiers of HSF1 nuclear foci, imaging, Selleck Cancer Library (AID 1347162; in the data active = plate-normalised HSF1 focus index below about 0.46); details: human cells, at 10 µM; SSMD: measured here: HSF1 foci SSMD mean; cell count: measured here: cell number; plate-normalised HSF1 focus index: stronger effect = lower value
# [10] = survival rescue of mitochondrial mutant cells in low glucose, primary screen, MELAS cybrids, Rieske KO mouse fibroblasts, CellTiter-Glo (AID 1508586;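 active = mean z-score across replicates of 1.96 or higher in either the MELAS or the Rieske mutant cell line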;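 note: z relative to plate mean and SD of compound and empty wells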)
# [11] = ovarian cancer cell viability with rucaparib, profiling panel, oncology-focused library, rucaparib conditional (AID 1508598); details: patient-derived ovarian cancer cells, CellTiter-Glo viability, 144 h, stronger effect = lower value
# [12] = LFS_MB_P medulloblastoma growth inhibition, cell-based, chromothripsis tumors, cisplatin or BGB combos (AID 1671449; in the data active = inhibition above about 80%;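 note: cells exposed for 96 hours; 0% = vehicle DMSO and 100% = killing by high DMSO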); details: LFS_MB_P medulloblastoma cells
# [13] = HDN33 neuroblastoma growth inhibition, cell-based, chromothripsis tumors, cisplatin or BGB combos (AID 1671450; in the data active = inhibition above about 80%;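 note: cells exposed to compound for four days; 0% = vehicle DMSO and 100% = cell killing by high DMSO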); details: HDN33 neuroblastoma cells, stronger effect = higher value
# [14] = ICB984 medulloblastoma cell growth inhibition, synergistic combos for chromothripsis tumors, cisplatin or BGB combos (AID 1671451; call rule not given here;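 note: cells exposed for 96 hours before readout; 0% = vehicle DMSO and 100% = killing by high DMSO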); details: ICB984 medulloblastoma cells, drug combinations, stronger effect = higher value
# [15] = HTB85 osteosarcoma cell growth inhibition, synergistic combos for chromothripsis tumors, BGB or cisplatin IC20 combos (AID 1671453; in the data active = inhibition above about 80%;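 note: cells exposed for 96 hours before readout; 0% = vehicle DMSO and 100% = high DMSO killing control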); details: HTB85 osteosarcoma cells, drug combinations, stronger effect = higher value
# [16] = MDA-MB-436 breast carcinoma cell growth inhibition, synergistic combos for chromothripsis tumors, BGB or cisplatin combos (AID 1671458; call rule not given here;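 note: cells exposed for 96 hours; 0% = vehicle DMSO and 100% = killing by high DMSO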); details: MDA-MB-436 breast carcinoma growth inhibition, drug combinations, stronger effect = higher value
# [17] = growth inhibition of BT084 medulloblastoma cells, cell-based, ICGC_MB145, cisplatin and BGB IC40 combos (AID 1671461; in the data active = inhibition above about 80%;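 note: cells exposed to drugs for 96 hours; 0% = vehicle DMSO and 100% = high DMSO full killing control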); details: drug combinations, stronger effect = higher value
# [18] = growth inhibition of RCMB18 medulloblastoma cells, cell-based, cisplatin and BGB IC40 combos (AID 1671462; in the data active = inhibition above about 80%;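 note: cells exposed to compound for four days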); details: stronger effect = higher value
# [19] = growth inhibition of CRL1545 osteosarcoma cells, cell-based, cisplatin and BGB IC20 combos (AID 1671464; in the data active = inhibition above about 80%;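 note: cells exposed to compound for 96 hours before readout; 0% = vehicle DMSO and 100% = high DMSO killing control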); details: stronger effect = higher value
# [20] = stronger effect = lower value, cell number ratio, induced over uninduced
# [21] = measured here: relative caspase fold change +Dox/-Dox
# [22] = measured here: total cells with miR-34 induction, stronger effect = lower value
# [23] = measured here: total cells without miR-34 induction
# [24] = MELAS cybrid survival, CellTiter-Glo 48 h, stronger effect = higher value
# [25] = Rieske KO mouse fibroblast survival, CellTiter-Glo 72 h
# [26] = measured here: with BGB IC20 combination, at 0.5 µM
# [27] = measured here: with cisplatin IC20 combination, at 0.5 µM
smiles,measurement,setting,value
COC(=O)c1ccc2c(C(=Nc3ccc(N(C)C(=O)CN4CCN(C)CC4)cc3)c3ccccc3)c(O)[nH]c2c1,AC50,[1],1.48 µM (active)
same,AC50,[2],9.35 µM (active)
same,AC50,[3],2.09 µM (active)
same,AC50,[4],1.66 µM (active)
same,outcome,[5],inactive
same,AC50,[6],5.9 µM (active)
same,IC50,[7],3.32 µM (active)
same,fold change,[8]; [20],0.909 (inactive)
same,fold change,[8]; [21],1.19
same,cell count,[8]; [22],5790
same,cell count,[8]; [23],6370
same,SSMD,[9],2.23
same,cell count,[9],7520
same,plate-normalised HSF1 focus index,[9],1.08 (inactive)
same,z-score,[10]; [24],-0.457 (inactive)
same,z-score,[10]; [25],-1.1
same,viability,"[11]; at 0.000305 µM, OCI-C5x cells, with rucaparib 10 µM, 100% = cells with rucaparib alone",119% (inactive)
same,viability,"[11]; at 0.000305 µM, OCI-C5x cells, without rucaparib",127% (inactive)
same,viability,"[11]; at 0.000305 µM, OCI-P5x cells, with rucaparib 20 µM, 100% = cells with rucaparib alone",103% (inactive)
same,viability,"[11]; at 0.000305 µM, OCI-P5x cells, without rucaparib",111% (inactive)
same,viability,"[11]; at 0.00122 µM, OCI-C5x cells, with rucaparib 10 µM, 100% = cells with rucaparib alone",107% (inactive)
same,viability,"[11]; at 0.00122 µM, OCI-C5x cells, without rucaparib",128% (inactive)
same,viability,"[11]; at 0.00122 µM, OCI-P5x cells, with rucaparib 20 µM, 100% = cells with rucaparib alone",95.9% (active)
same,viability,"[11]; at 0.00122 µM, OCI-P5x cells, without rucaparib",102% (inactive)
same,viability,"[11]; at 0.00488 µM, OCI-C5x cells, with rucaparib 10 µM, 100% = cells with rucaparib alone",114% (inactive)
same,viability,"[11]; at 0.00488 µM, OCI-C5x cells, without rucaparib",118% (inactive)
same,viability,"[11]; at 0.00488 µM, OCI-P5x cells, with rucaparib 20 µM, 100% = cells with rucaparib alone",95.7% (active)
same,viability,"[11]; at 0.00488 µM, OCI-P5x cells, without rucaparib",104% (inactive)
same,viability,"[11]; at 0.0195 µM, OCI-C5x cells, with rucaparib 10 µM, 100% = cells with rucaparib alone",120% (inactive)
same,viability,"[11]; at 0.0195 µM, OCI-C5x cells, without rucaparib",115% (inactive)
same,viability,"[11]; at 0.0195 µM, OCI-P5x cells, with rucaparib 20 µM, 100% = cells with rucaparib alone",94.4% (active)
same,viability,"[11]; at 0.0195 µM, OCI-P5x cells, without rucaparib",97.5% (active)
same,viability,"[11]; at 0.0781 µM, OCI-C5x cells, with rucaparib 10 µM, 100% = cells with rucaparib alone",116% (inactive)
same,viability,"[11]; at 0.0781 µM, OCI-C5x cells, without rucaparib",116% (inactive)
same,viability,"[11]; at 0.0781 µM, OCI-P5x cells, with rucaparib 20 µM, 100% = cells with rucaparib alone",93% (active)
same,viability,"[11]; at 0.0781 µM, OCI-P5x cells, without rucaparib",96.8% (active)
same,viability,"[11]; at 0.313 µM, OCI-C5x cells, with rucaparib 10 µM, 100% = cells with rucaparib alone",128% (inactive)
same,viability,"[11]; at 0.313 µM, OCI-C5x cells, without rucaparib",118% (inactive)
same,viability,"[11]; at 0.313 µM, OCI-P5x cells, with rucaparib 20 µM, 100% = cells with rucaparib alone",87% (active)
same,viability,"[11]; at 0.313 µM, OCI-P5x cells, without rucaparib",97.6% (active)
same,viability,"[11]; at 1.25 µM, OCI-C5x cells, with rucaparib 10 µM, 100% = cells with rucaparib alone",124% (inactive)
same,viability,"[11]; at 1.25 µM, OCI-C5x cells, without rucaparib",116% (inactive)
same,viability,"[11]; at 1.25 µM, OCI-P5x cells, with rucaparib 20 µM, 100% = cells with rucaparib alone",66.6% (active)
same,viability,"[11]; at 1.25 µM, OCI-P5x cells, without rucaparib",73.9% (active)
same,viability,"[11]; at 5 µM, OCI-C5x cells, with rucaparib 10 µM, 100% = cells with rucaparib alone",124% (inactive)
same,viability,"[11]; at 5 µM, OCI-C5x cells, without rucaparib",118% (inactive)
same,viability,"[11]; at 5 µM, OCI-P5x cells, with rucaparib 20 µM, 100% = cells with rucaparib alone",51.6% (active)
same,viability,"[11]; at 5 µM, OCI-P5x cells, without rucaparib",59.1% (active)
CC1(C)CCC2=C(O1)c1ccccc1C(=O)C2=O,AC50,[1],11.8 µM (active)
same,AC50,[2],20.9 µM (active)
same,AC50,[3],6.61 µM (active)
same,AC50,[4],9.34 µM (active)
same,AC50,[5],20.9 µM (active)
same,AC50,[6],7.42 µM (active)
same,IC50,[7],23.5 µM (active)
same,fold change,[8]; [20],1.06 (inactive) and 1.01 (inactive)
same,fold change,[8]; [21],0.218 and 1.14 and 0.258
same,cell count,[8]; [22],1260 and 1140 and 1760
same,cell count,[8]; [23],1190 and 1130 and 1740
same,z-score,[10]; [24],1.23 (inactive)
same,z-score,[10]; [25],-4.3
same,inhibition,"[12]; at 0.5 µM, stronger effect = higher value",-7.4% (inactive) and 16.4% (inactive)
same,inhibition,"[12]; measured here: combination with BGB IC20, at 0.005 µM",-31.4% and 0.116%
same,inhibition,"[12]; measured here: combination with BGB IC40, at 0.005 µM",-87% and -10.2%
same,inhibition,"[12]; measured here: combination with BGB IC40, at 0.05 µM",-28.3% and -0.424%
same,inhibition,"[12]; measured here: combination with cisplatin, at 0.5 µM, stronger effect = higher value",51.9% and 10.9%
same,inhibition,"[12]; measured here: combination with cisplatin, at 5 µM, stronger effect = higher value",111% and 116%
same,inhibition,"[13]; BGB combo, at 5 µM",99.6% and 99%
same,inhibition,[13]; at 0.5 µM,-4.92% (inactive) and -3.55% (inactive)
same,inhibition,"[13]; cisplatin combo, at 5 µM",99% and 99.1%
same,inhibition,[13]; [26],-10.6% and -8.55%
same,inhibition,[13]; [27],4.95% and -8.23%
same,inhibition,"[13]; single agent, at 5 µM",99.5% and 99.2%
same,inhibition,"[14]; BGB IC20 combo, at 0.005 µM",-11% and 11%
same,inhibition,"[14]; BGB IC40 combo, at 0.005 µM",-16.5% and -32.8%
same,inhibition,"[14]; BGB IC40 combo, at 0.05 µM",91.3% and 98.3%
same,inhibition,[14]; at 0.5 µM,-22.3% (inactive) and -31.1% (inactive)
same,inhibition,"[14]; cisplatin combo, at 0.05 µM",91.3% and 98.3%
same,inhibition,"[14]; cisplatin combo, at 0.5 µM",-20.6% and -42.9%
same,inhibition,"[14]; cisplatin combo, at 5 µM",-38.6% and -41.8%
same,inhibition,"[14]; measured here: 5 uM single agent, at 5 µM",2.52% and -3.56%
same,inhibition,[15]; at 0.5 µM,-5.23% (inactive) and 6.87% (inactive)
same,inhibition,"[15]; measured here: with BGB IC20, at 0.5 µM",23.7% and 5.32%
same,inhibition,"[15]; measured here: with BGB IC20, at 5 µM",76.7% and 64.8%
same,inhibition,"[15]; measured here: with cisplatin IC20, at 0.5 µM",-20.9% and 1.14%
same,inhibition,"[15]; measured here: with cisplatin IC20, at 5 µM",61.5% and 60.9%
same,inhibition,"[15]; single agent, at 5 µM",70.5% and 62.3%
same,inhibition,[16]; at 0.5 µM,-2.8% (inactive) and -3.21% (inactive)
same,inhibition,"[16]; measured here: BGB combination, at 0.5 µM",3.02% and -1.78%
same,inhibition,"[16]; measured here: BGB combination, at 5 µM",81.9% and 78.2%
same,inhibition,"[16]; measured here: cisplatin combination, at 0.5 µM",-22.4% and -3.57%
same,inhibition,"[16]; measured here: cisplatin combination, at 5 µM",86.7% and 87.2%
same,inhibition,[17]; at 0.5 µM,-12.5% (inactive) and -0.136% (inactive)
same,inhibition,"[17]; cisplatin combination, at 0.5 µM",-14.9% and 2.47%
same,inhibition,"[17]; cisplatin combination, at 5 µM",78.1% and 100%
same,inhibition,"[17]; measured here: BGB IC40 combination 0.05 uM, at 0.05 µM",-20.9% and -18.5%
same,inhibition,"[17]; single agent, at 5 µM",99.5% and 99.6%
same,inhibition,[18]; at 0.5 µM,-1.45% (inactive) and 6.25% (inactive)
same,inhibition,"[18]; cisplatin combo, at 5 µM",101%
same,inhibition,"[18]; measured here: BGB IC40 combination, at 0.05 µM",-6.29% and -29%
same,inhibition,"[18]; measured here: combination with cisplatin, at 0.5 µM",-0.361% and 36.6%
same,inhibition,"[18]; single agent, at 5 µM",98.1% and 99.3%
same,inhibition,[19]; at 0.5 µM,36.2% (inactive) and 22.6% (inactive)
same,inhibition,[19]; [26],33.7% and 14.6%
same,inhibition,[19]; [27],36.4% and 26.5%
same,inhibition,"[19]; single agent, at 0.05 µM",-59.2% and -23.1%
same,inhibition,"[19]; single agent, at 5 µM",98.9% and 98.3%
